Here are results for 49 compounds from PubChem BioAssay (Tox21).

The nature of experiment [1]: cAMP Responsive Elements (CRE) small molecule antagonists, cell-based qHTS assay: qHTS cell viability counter screen (AID 2060913). Further: nearly all actives have a fitted effect of over 40% in size. Summed up: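 HEK293T CRE-bla, 2,000 cells/well, 18 h preincubation; cpd in DMSO + NKH477 0.25 uM final, 3 h 37 C/5% CO2; LiveBLAzer 2 h RT, then CellTiter-Glo 30 min RT, luminescence.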
In general terms: Quantitative high-throughput screening tests each substance at several concentrations.

A short description of experiment [2]: cAMP Responsive Elements (CRE) small molecule agonists, cell-based qHTS assay: qHTS cell viability counter screen (AID 2060914). Further: nearly all actives have a fitted effect of over 50% in size. In short, it runs like this: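 In the same wells as the reporter read, viability of CRE-bla HEK 293T cells was quantified by CellTiter-Glo luminescence after a 3 h compound exposure.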

Each structure is given as a SMILES string. Records with an inconclusive call do not appear. A call without a number means that no potency is given here. A number with no mark means an inactive call. Calls of active or inactive are those of the source. The call rests on the fitted dose curve; in most records, active means well fitted cell-killing curve with a large enough effect in the repeat runs; inconclusive means weak or mixed curves, or effect the other way; inactive means flat fitted curve, though single readings scatter.

Take `O=C1c2ccccc2C(=O)c2c(O)c(O)cc(O)c21`: the Potency entry in experiment [1] and in experiment [2] was “inactive” in each case.

`CCCCC(CC)CO` (stereo not drawn): the Potency entry in experiment [1] and in experiment [2] was “inactive” throughout.

For the compound `Nc1cc([N+](=O)[O-])ccc1C(=O)O`, the Potency result in experiment [1] and in experiment [2] was “inactive” in each case.

For the compound `CN(C)CC/C=C1/c2ccccc2COc2ccc(CC(=O)O)cc21`, the Potency result in experiment [1] and in experiment [2] was “inactive” in each case.

`Cc1cc(CCCOc2c(C)cc(-c3noc(C(F)(F)F)n3)cc2C)on1`: the Potency entry in experiment [1] and in experiment [2] was “inactive” in each case.

For `COc1ccc(C(=O)c2cccc(O)c2)c(OC)c1`, the Potency result in experiment [1] and in experiment [2] was “inactive” in each case.

Regarding `C[C@@H]1C[C@H]2[C@@H]3CCC4=CC(=O)C=C[C@]4(C)[C@@]3(F)[C@@H](O)C[C@]2(C)[C@@]1(O)C(=O)COP(=O)(O)O`, the Potency entry in experiment [1] and in experiment [2] was “inactive” throughout.

For the compound `C=CC(=O)OCCCCCCCCCC`, the Potency result in experiment [1] and in experiment [2] was “inactive” throughout.

Take `NS(=O)(=O)c1ccccc1OC(F)(F)F`: the Potency result in experiment [1] and in experiment [2] was “inactive” in each case.

Regarding `CC[C@]1(O)C[C@@H]2CN(CCc3c([nH]c4ccccc34)[C@@](C(=O)OC)(c3cc4c(cc3OC)N(C)[C@H]3[C@@](O)(C(=O)OC)[C@H](OC(C)=O)[C@]5(CC)C=CCN6CC[C@]43[C@@H]65)C2)C1`, the Potency result in experiment [1] and in experiment [2] was “inactive” throughout.

In the case of `CC(C)=CCC[C@H](C)CC=O`, the Potency result in experiment [1] and in experiment [2] was “inactive” each time.

`CCN(CC)CCNC(=O)COc1ccc(Cl)cc1`: the Potency entry in experiment [1] and in experiment [2] was “inactive” throughout.

Regarding `COc1cc(-c2ccc(N=C=O)c(OC)c2)ccc1N=C=O`, the Potency entry in experiment [1] and in experiment [2] was “inactive” throughout.

As for `CC1CCC(C(C)(C)S)C(=O)C1` (stereo not drawn), the Potency result in experiment [1] and in experiment [2] was “inactive” in each case.

Take `CCCCCCC(O)CCOC(C)=O` (stereo not drawn): the Potency entry in experiment [1] and in experiment [2] was “inactive” in each case.

For the compound `COCCCN`, the Potency entry in experiment [1] and in experiment [2] was “inactive” each time.

`O=C(O)CCCCCCCCCCC(=O)O`: the Potency result in experiment [1] and in experiment [2] was “inactive” in each case.

As to `CCNC(=O)[C@@H]1CCCN1C(=O)[C@H](CCCN=C(N)N)NC(=O)[C@H](CC(C)C)NC(=O)CNC(=O)[C@H](Cc1ccc(O)cc1)NC(=O)[C@H](CO)NC(=O)[C@H](Cc1c[nH]c2ccccc12)NC(=O)[C@H](Cc1cnc[nH]1)NC(=O)[C@@H]1CCC(=O)N1`, the Potency result in experiment [1] and in experiment [2] was “inactive” throughout.

As for `CC(COCCO)OCCO` (stereo not drawn), the Potency entry in experiment [1] and in experiment [2] was “inactive” in each case.

For `Cc1cncc(C)c1`, the Potency entry in experiment [1] and in experiment [2] was “inactive” in each case.

As for `C[Si](C)O[Si](C)C`, the Potency entry in experiment [1] and in experiment [2] was “inactive” throughout.

With `O=c1cc[nH]c(=S)[nH]1`, the Potency result in experiment [1] and in experiment [2] was “inactive” throughout.

For the compound `Nc1ccc(S(=O)(=O)Nc2ccc(Cl)nn2)cc1`, the Potency entry in experiment [1] and in experiment [2] was “inactive” each time.

For the compound `CC(C)(O)c1coc(S(=O)(=O)NC(=O)Nc2c3c(cc4c2CCC4)CCC3)c1`, the Potency entry in experiment [1] and in experiment [2] was “inactive” throughout.

As to `CCCCCCCCC1CO1` (stereo not drawn), the Potency result in experiment [1] and in experiment [2] was “inactive” each time.

As for `CN(C)CC/C=C1\c2ccccc2Sc2ccc(Cl)cc21`, the Potency result in experiment [1] and in experiment [2] was “inactive” in each case.

Regarding `C/C=C(C)/C=C/C=C(C)C`, the Potency result in experiment [1] and in experiment [2] was “inactive” each time.

Take `O=C(O)CC(=O)O`: the Potency entry in experiment [1] and in experiment [2] was “inactive” each time.

Regarding `NC(=O)c1ncn([C@@H]2O[C@H](CO)[C@@H](O)[C@H]2O)c1O`, the Potency result in experiment [1] and in experiment [2] was “inactive” each time.

Turning to `C[C@]12C=CC(=O)C=C1[C@@H](F)C[C@@H]1[C@@H]2[C@@H](O)C[C@@]2(C)[C@H]1CC[C@]2(O)C(=O)CO`, the Potency result in experiment [1] and in experiment [2] was “inactive” throughout.

On to `O=C1CCC/C=C\CCCCCCCCCC1`, for which the Potency entry in experiment [1] and in experiment [2] was “inactive” each time.

For `NCC1CCCC(CN)C1` (stereo not drawn), the Potency result in experiment [1] and in experiment [2] was “inactive” each time.

As to `CC1COc2c(N3CCN(C)CC3)c(F)cc3c(=O)c(C(=O)O)cn1c23` (stereo not drawn), the Potency entry in experiment [1] and in experiment [2] was “inactive” each time.

For `CCC(=O)c1cccc(Cl)c1`, the Potency result in experiment [1] and in experiment [2] was “inactive” throughout.

With `CCO[Si](C)(OCC)OCC`, the Potency entry in experiment [1] and in experiment [2] was “inactive” each time.

Consider `C=C(C)C(=O)OCCCCCCCCCCCCC`, for which the Potency result in experiment [1] and in experiment [2] was “inactive” each time.

Regarding `CCOc1ccc2c(c1)C(C)=CC(C)(C)N2`, the Potency entry in experiment [1] and in experiment [2] was “inactive” each time.

Turning to `C=CCOCC(O)CS(=O)(=O)O` (stereo not drawn), the Potency result in experiment [1] and in experiment [2] was “inactive” in each case.

Consider `COc1cc2c(cc1OC)[C@@H]1CC(=O)[C@@H](CC(C)C)CN1CC2`, for which the Potency result in experiment [1] and in experiment [2] was “inactive” each time.

For `Cc1ccc(N)cc1S(=O)(=O)O`, the Potency entry in experiment [1] and in experiment [2] was “inactive” throughout.

Take `CC(C)(C)c1ccc(OC(=O)c2ccccc2O)cc1`: the Potency entry in experiment [1] and in experiment [2] was “inactive” each time.

For `O=C(O)Cn1c(=O)n(Cc2ccc(Br)cc2F)c(=O)c2ccc(Cl)cc21`, the Potency result in experiment [1] and in experiment [2] was “inactive” each time.

As to `CC(=O)N[C@@H](CC(C)C)C(=O)O`, the Potency result in experiment [1] and in experiment [2] was “inactive” throughout.

For the compound `CCCc1c(OCCCCc2nn[nH]n2)ccc(C(C)=O)c1O`, the Potency result in experiment [1] and in experiment [2] was “inactive” each time.

As to `COc1cccc(O)c1`, the Potency entry in experiment [1] and in experiment [2] was “inactive” in each case.

Consider `NC1[C@H]2CN(c3nc4c(cc3F)c(=O)c(C(=O)O)cn4-c3ccc(F)cc3F)C[C@@H]12` (stereo partly drawn), for which the Potency result in experiment [1] and in experiment [2] was “inactive” throughout.

In the case of `CC1(C)C(C=C(Cl)Cl)C1C(=O)OCc1cccc(Oc2ccccc2)c1` (stereo not drawn), the Potency entry in experiment [1] and in experiment [2] was “inactive” each time.

Consider `CCCCCCCCc1ccc(S(=O)(=O)O)cc1`, for which the Potency result in experiment [1] and in experiment [2] was “inactive” each time.

Regarding `C=C(C)CS(=O)(=O)O`, the Potency entry in experiment [1] and in experiment [2] was “inactive” in each case.
